Test results from PubChem BioAssay (NCATS).
Results filed as inconclusive are left out. Active and inactive are the calls of the source. Calls follow the shape of the full dose curve.

Columns and labels:
[1] = Primary qHTS for inhibitors of SARS-S pseudo-typed particle cell entry (AID 1479145); also: nearly all actives have a fitted effect of over 45% in size
[2] = Primary qHTS for Huh7 cytotoxicity: counterscreen for inhibitors of MERS-S pseudotyped particle cell entry (AID 1479147)
[3] = Primary qHTS for inhibitors of MERS-S pseudo-typed particle cell entry (AID 1479149); also: nearly all actives have a fitted effect of over 60% in size
[4] = Primary qHTS for Vero E6 cytotoxicity: counterscreen for inhibitors of SARS-S pseudo-typed particle cell entry (AID 1479150)
% is scaled to controls: 0 for no effect and ±100 for the full control effect.

CCCNC(C)(C)COC(=O)c1ccccc1
inactive: Potency [1] | Potency [2] | Potency [3] | Potency [4]

O=C(NN1CCCC1)NS(=O)(=O)c1ccc(Cl)cc1
inactive: Potency [1] | Potency [2] | Potency [3] | Potency [4]

COc1ccc2c(c1)c(CC(=O)OCC(=O)O)c(C)n2C(=O)c1ccc(Cl)cc1
inactive: Potency [1] | Potency [2] | Potency [3] | Potency [4]

CC(=O)/C=C/C=C1/C2CCC(C2)C1(C)C (stereo not given)
inactive: Potency [1] | Potency [2] | Potency [3] | Potency [4]

O=C(CCCN1CCN(c2ccccn2)CC1)c1ccc(F)cc1
inactive: Potency [1] | Potency [2] | Potency [3] | Potency [4]

C[C@]12CC[C@@H]3c4ccc(O)cc4CC[C@H]3[C@@H]1C[C@@H](O)[C@@H]2O
inactive: Potency [1] | Potency [2] | Potency [3] | Potency [4]

C[C@]12CC[C@@H]3c4ccc(O)cc4CC[C@H]3[C@@H]1CCC2=O
inactive: Potency [1] | Potency [2] | Potency [3] | Potency [4]

NC(N)=NC(=O)c1nc(Cl)c(N)nc1N
inactive: Potency [1] | Potency [2] | Potency [3] | Potency [4]

COc1cccc(N(C)C(=S)Oc2ccc3c(c2)CCCC3)n1
inactive: Potency [1] | Potency [2] | Potency [3] | Potency [4]

Cc1[nH]c(=O)c(C#N)cc1-c1ccc2nccn2c1
inactive: Potency [1] | Potency [2] | Potency [3] | Potency [4]

COCCc1ccc(OCC(O)CNC(C)C)cc1 (stereo not given)
inactive: Potency [1] | Potency [2] | Potency [3] | Potency [4]

CCC(=O)O[C@]1(C(=O)CCl)[C@@H](C)C[C@H]2[C@@H]3CCC4=CC(=O)C=C[C@]4(C)[C@@]3(F)[C@@H](O)C[C@@]21C
inactive: Potency [1] | Potency [2] | Potency [3] | Potency [4]

COc1cc(O)c(C(=O)c2ccccc2)cc1S(=O)(=O)O
inactive: Potency [1] | Potency [2] | Potency [3] | Potency [4]

CC[N+]1(CC)CCC(=C(c2ccccc2)c2ccccc2)C1C (stereo not given)
inactive: Potency [1] | Potency [2] | Potency [3] | Potency [4]

CC(C)NCCCC1(C(N)=O)c2ccccc2-c2ccccc21
inactive: Potency [1] | Potency [2] | Potency [3] | Potency [4]

CCCCN(CCN(CCCC)C(=O)N1CCOCC1)C(=O)N1CCOCC1
inactive: Potency [1] | Potency [2] | Potency [3] | Potency [4]

Cc1c(N(C)C)c(=O)n(-c2ccccc2)n1C
inactive: Potency [1] | Potency [2] | Potency [3] | Potency [4]

CCN(CC)C(=O)c1cccc(C)c1
inactive: Potency [1] | Potency [2] | Potency [3] | Potency [4]

OCC(CO)N[C@H]1C[C@](O)(CO)[C@@H](O)[C@H](O)[C@H]1O
inactive: Potency [1] | Potency [2] | Potency [3] | Potency [4]

O=C(O)CCc1nc(-c2ccccc2)c(-c2ccccc2)o1
inactive: Potency [1] | Potency [2] | Potency [3] | Potency [4]

Cn1cnc2c1c(=O)[nH]c(=O)n2C
inactive: Potency [1] | Potency [2] | Potency [3] | Potency [4]

COc1nc(C)nc(Cl)c1NC1=NCCN1
inactive: Potency [1] | Potency [2] | Potency [3] | Potency [4]

C[C@H]1NCc2cc(-c3ccc4c(=O)c(C(=O)O)cn(C5CC5)c4c3OC(F)F)ccc21
inactive: Potency [1] | Potency [2] | Potency [3] | Potency [4]

Nc1c2c(nc3ccccc13)CCCC2
inactive: Potency [1] | Potency [2] | Potency [3] | Potency [4]

O=C(O)c1cn(-c2ccc(F)cc2)c2cc(N3CCNCC3)c(F)cc2c1=O
inactive: Potency [1] | Potency [2] | Potency [3] | Potency [4]

CC1=C(CC(=O)O)c2cc(F)ccc2/C1=C\c1ccc(S(C)=O)cc1 (stereo not given)
inactive: Potency [1] | Potency [2] | Potency [3] | Potency [4]

N[C@@H](CSSC[C@H](N)C(=O)O)C(=O)O
inactive: outcome [1] inactive [at 0.573 µM] | activity change, negative = cytotoxicity [2] 2.73% [at 0.573 µM] | outcome [3] inactive [at 0.573 µM] | activity change, negative = cytotoxicity [4] 4.84% [at 0.573 µM]

C[C@]12CC[C@@H]3c4ccc(O)cc4CC[C@H]3[C@@H]1CC[C@@H]2OC(=O)CCC1CCCC1
inactive: Potency [1] | Potency [2] | Potency [3] | Potency [4]

C[C@H](N)C(=O)N[C@@H](C)C(=O)NC1[C@H]2CN(c3nc4c(cc3F)c(=O)c(C(=O)O)cn4-c3ccc(F)cc3F)C[C@@H]12 (stereo not given in full)
inactive: Potency [1] | Potency [2] | Potency [3] | Potency [4]

NS(=O)(=O)c1ccc(N2CCCCS2(=O)=O)cc1
inactive: Potency [1] | Potency [2] | Potency [3] | Potency [4]

CCC(=O)O[C@]1(C(=O)SCF)[C@H](C)C[C@H]2[C@@H]3C[C@H](F)C4=CC(=O)C=C[C@]4(C)[C@@]3(F)[C@@H](O)C[C@@]21C
inactive: Potency [1] | Potency [2] | Potency [3] | Potency [4]

C[C@H]1C[C@H]2[C@@H]3CCC4=CC(=O)C=C[C@]4(C)[C@@]3(Cl)[C@@H](O)C[C@]2(C)[C@@]1(O)C(=O)CO
inactive: Potency [1] | Potency [2] | Potency [3] | Potency [4]

O=Cc1ccccc1C=O
inactive: Potency [1] | Potency [2] | Potency [3] | Potency [4]

O=C(CCCCC(=O)Nc1c(I)cc(I)c(C(=O)O)c1I)Nc1c(I)cc(I)c(C(=O)O)c1I
inactive: Potency [1] | Potency [2] | Potency [3] | Potency [4]

CCCCOc1ccc(CC(=O)NO)cc1
inactive: Potency [1] | Potency [2] | Potency [3] | Potency [4]
